Shown are actives, neighbours in structure and some others; about 19% of the full set was active somewhere.
HT1080 IDH1KD tx: HT-1080 IDH1 knockdown cell toxicity (counter line). HT-1080 IDH1 knockdown viability, ATP luminescence, 48 h. Potency, µM (doses to about 46.1 µM), for the others: at the top dose activity, negative = toxicity, hits mostly cytotoxic. 360,000 compounds, 2% hits;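 also: potency is read from the fitted curve at half-maximal effect; 0% = DMSO wells and -100% = cell-free medium wells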
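HT-1080-IDH1KD cells (IDH1 knocked down), 750/well in RPMI with 5% FBS, treated with compound 48 h at 37 degrees C. Viability by CellTiter-Glo luminescence, normalised to DMSO and no-cell wells; concentration-response curves classed.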
uPA generation: cell surface uPA generation inhibition; cell surface uPA generation assay, qHTS; Potency, µM (titrated, usually from 38.3 µM), for the others: at the highest dose activity change, negative = inhibition, actives largely listed as inhibitors; 330,000 compounds, 0.31% hits; active = well fitted inhibition curve with a large enough effect; inconclusive = small, poorly fitted or top-dose-only effect; inactive = no such curve, though single readings can be large or run the other way; tested in mouse RAW 264.7 cells; also: potency is read from the fitted curve at half-maximal effect; nearly all actives have a fitted effect of over 55% in size
TDP1 cell CPT: DT40-hTDP1 cell growth loss with CPT. chicken DT40 Tdp1-/-;hTDP1 cells + 20 nM CPT, ATP luminescence, 48 h. Potency, µM (top dose mostly 46.2 µM), for the others: top-dose activity change, negative = growth inhibition, actives largely listed as inhibitors. 420,000 compounds, 12% hits. AID 686979; also: potency is read from the fitted curve at half-maximal effect; nearly all actives have a fitted effect of over 55% in size
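Chicken DT40 Tdp1-/- cells stably complemented with human TDP1 were seeded at 400 cells/well in medium containing 20 nM camptothecin, exposed to pin-transferred compounds, and grown at 37 °C for at least 48 hr. Viability was read as ATP luminescence.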
IL1B secr inh: blocks inflammasome-driven IL-1 beta release; THP-1 LPS/ATP IL-1B secretion, AlphaLISA, 16 h; hits give low values; activity change, % at 57.5 µM; 360,000 compounds, 4.7% hits; AID 743279; in the data active = activity change below about -50%; inconclusive = mostly about -30% to -49%
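Secreted IL-1B measured by AlphaLISA bead assay after 16 h compound exposure of THP-1 cells; compounds (final up to 57.5 uM) added 1 h before LPS (250 ng/mL) and ATP (1.25 mM) stimulation; lower signal means less secretion.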
DT40 TDP1 no CPT: qHTS for Inhibitors of human tyrosyl-DNA phosphodiesterase 1 (TDP1): qHTS in cells in absence of CPT | DT40 Tdp1-/- hTDP1 cells, no CPT, ATP luminescence, 48 h | Potency, µM (highest dose often 46.2 µM), for the others: top-dose activity change, negative = growth inhibition, usual class: inhibitors | 420,000 compounds, 15% hits; also: potency is read from the fitted curve at half-maximal effect; nearly all actives have a fitted effect of over 55% in size
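Compound effects on proliferation are scored in DT40 Tdp1-/-;hTDP1 cells in the absence of CPT. ATP levels (CellTiter-Glo luminescence) are recorded after a ≥48 hr, 37 °C incubation.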
HT1080-NT tox: kills 2HG-producing HT-1080-NT fibrosarcoma cells; AID 686970; 360,000 compounds, 1.6% hits; Potency, µM (top dose mostly 46.1 µM), for the others: top-dose activity, negative = less viability, usual class: cytotoxic; HT-1080-NT fibrosarcoma viability, CellTiter-Glo ATP luminescence, 48 h;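 also: NT is the 2HG producing partner of a matched IDH1 knockdown line; potency is read from the fitted curve at half-maximal effect; 0% = DMSO-treated cells and -100% = media-only wells without cells; nearly all actives have a fitted effect of over 55% in size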
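Fibrosarcoma NT cells, 750 per well in 5% FBS RPMI, were exposed to compound for 48 hours. Viability: CellTiter-Glo luminescence.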
Starred values were filed as active, the others as inactive; ? = inconclusive; nt = not tested or not shown. Unless noted, calls follow the shape of the dose curve; as a rule, active = well fitted curve in the direction sought with a large enough effect; inconclusive = small, poorly fitted or top-dose-only effect, or another doubt; inactive = no such curve, though single readings can be large; an effect the other way counts as inactive or inconclusive. Unless noted, % is scaled to controls: 0 for no effect and ±100 for the full control effect.

SMILES	HT1080 IDH1KD tx	uPA generation	TDP1 cell CPT	IL1B secr inh	DT40 TDP1 no CPT	HT1080-NT tox
CCc1ccc(CNC(=O)C2CCN(S(=O)(=O)N3CCCCC3)CC2)cc1	-9.9%	nt	?	-19.3	23.1µM*	-4.4%
O=C(NC(c1ccccc1)c1cnccn1)C1CCN(CCOc2ccc(Cl)cc2Cl)CC1 (configuration not stated)	?	nt	16.4µM*	?	18.4µM*	16.4µM*
O=C(COc1ccccc1Cl)Nc1nc(-c2ccncc2)cs1	-4.7%	0.4%	14.6µM*	-2.3	16.4µM*	2.1%
Cc1ccc(C(=O)OC(C)CN2C(C)CCCC2C)cc1 (configuration not stated)	-0.2%	-4.8%	8.9%	16.1	6.2%	-0.4%
O=C1NC(=O)C(c2ccccc2)N1 (configuration not stated)	12.6%	-2.0%	1.4%	2.1	-2.4%	12.1%
O=S(=O)(Nc1ccc(OC(F)(F)F)cc1)c1ccc(N2CCCCS2(=O)=O)cc1	nt	nt	20.6µM*	nt	20.6µM*	nt
C[C@@H]1CN([C@@H](C)CO)C(=O)c2cc(C#CC3CCCCC3)cnc2O[C@@H]1CN(C)S(=O)(=O)c1ccc(F)cc1	-28.5%	nt	16.4µM*	-52.7*	14.6µM*	-29.3%
CCOc1ccc(CNC(=O)c2ccc3c(c2)nc2n3CCC(C)C2)cc1OC (configuration not stated)	nt	nt	2.2%	nt	-4.4%	nt
NCCn1oc(=O)[nH]c1=O	nt	nt	-2.2%	nt	-0.2%	nt
O=C(C(=O)N1CCN(c2ccccc2Cl)CC1)c1c[nH]c2ccccc12	0.0%	5.8%	?	6.1	?	10.2%
Cc1ccc(C(=O)N[C@H](C(=O)NC2CCCCC2)C(C)C)cc1	3.7%	4.9%	-25.8%	1.5	-23.5%	-0.1%
O=C(O)CN1C(=O)/C(=C\c2cc([N+](=O)[O-])ccc2OCc2ccccc2Cl)SC1=S	6.0%	-0.6%	-13.3%	-0.3	0.3%	7.6%
CC1CC(C)CN(CCCNC(=O)C2CCN(c3nnc(-n4cccc4)s3)CC2)C1 (configuration not stated)	-0.9%	7.9%	-11.2%	?	20.2%	-1.3%
O=S(=O)(c1cccs1)N1CCN(CC(O)COc2cccc(Br)c2)CC1 (configuration not stated)	2.2%	-5.2%	20.6µM*	-8.8	?	3.6%
Cc1cccc(NC(=O)c2cc(=O)[nH]c3ccccc23)c1	0.9%	15.9%	9.2%	5.3	-7.7%	-1.0%
Cc1cccc(NC(=O)c2cccc(N3C(=O)CCC3=O)c2)c1	6.8%	-0.2%	-7.4%	7.8	18.0%	2.9%
CCc1nc2c(OCCOc3ccc(F)cc3)cccn2c1N(C)C(=O)CC(C)C	2.6%	nt	16.4µM*	-2.3	10.3µM*	-0.1%
O=C(CCn1cnc2onc(-c3ccc(F)cc3)c2c1=O)N1CCN(c2ccc(F)cc2)CC1	nt	nt	23.1µM*	nt	18.4µM*	nt
CCOc1ccc(NC(=O)CSc2nccn2-c2cccc(C)c2C)cc1	nt	nt	18.4µM*	nt	18.4µM*	nt
COC(=O)Nc1sc2c(c1C(=O)NCc1ccco1)CCCC2	-4.3%	5.7%	-3.5%	7.3	-9.5%	4.5%
Cc1nc(NC(=O)c2cccc(Cl)c2)sc1C(=O)N1CCCCC1	0.4%	-3.9%	18.4µM*	?	18.4µM*	-4.2%
COC(=O)c1ccc(N2CCN(C)CC2)c(NC(=O)COc2ccc(C)cc2)c1	-8.1%	1.9%	?	-15.6	-16.3%	24.3%
O=C(O)CSc1nc2ccccc2s1	1.5%	-8.4%	14.2%	14.5	16.4%	1.0%
CC(=O)N1CCCc2cc(S(=O)(=O)N3CCCC(C(=O)NCc4ccccc4Cl)C3)ccc21 (configuration not stated)	0.3%	0.1%	20.6µM*	-15.0	25.9µM*	9.6%
